Source: PubChem BioAssay AID1159580 (chemical genetic matrix, 2015)
Values joined by “and” are separate entries in the source; they are usually repeats but may differ in a detail not shown here. Identical values can stand only once. In all, about 5,500 compounds went through this assay and about 2,000 (36%) were called active. Roughly 18% stayed inconclusive and do not appear here. Cut-off read from the data, not from the text of the source: active = normalized growth mostly below about 0.91 (no sharp cut-off); inconclusive = no clear call, values can overlap the other calls; inactive = mostly above about 0.92. The list shows a part of the results.

Assay: chemical genetic growth profiling, strain panel (AID 1159580);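 note: tested at 20 µM; growth read once vehicle control cultures reached saturation at 30 °C; 1 = growth at the plate median or of vehicle wells; lower values mean less growth of the strain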
Details: S. cerevisiae deletion strains, growth OD
[1] = locus YHR030C, strain SLT2, hits give low values
[2] = locus YHR079C, strain IRE1, hits give low values
[3] = locus YJL095W, strain BCK1, hits give low values
[4] = locus YJR066W, strain TOR1, hits give low values
[5] = locus YLR113W, strain HOG1, hits give low values
[6] = locus YMR307W, strain GAS1, hits give low values
[7] = locus YNL153C, strain GIM3, hits give low values
[8] = locus YNL183C, strain NPR1, hits give low values
[9] = locus YOR231W, strain MKK1, hits give low values
[10] = locus YPL256C, strain CLN2, hits give low values

Measured: normalized growth

COc1c2c(cc3c1OCO3)CCN(C)C2
inactive: locus YAL021C, strain ccr4, hits give low values 0.987 | locus YAL026C, strain drs2, hits give low values 1.01 | locus YAL030W, strain snc1, hits give low values 1.01 | locus YBL061C, strain skt5, hits give low values 1.02 | locus YBR009C, strain hhf1, hits give low values 1.02 | locus YBR021W, strain FUR4, hits give low values 0.988 | locus YBR023C, strain chs3, hits give low values 1.01 | locus YBR171W, strain sec66, hits give low values 1.03 | locus YBR229C, strain ROT2, hits give low values 1.01 | locus YBR231C, strain swc5, hits give low values 1.01 | locus YBR279W, strain paf1, hits give low values 1 | locus YCL011C, strain gbp2, hits give low values 1.01 | locus YCL016C, strain dcc1, hits give low values 1.01 | locus YCL029C, strain bik1, hits give low values 1 | locus YCL061C, strain MRC1, hits give low values 1.02 | locus YCL069W, strain vba3, hits give low values 1 | locus YCR088W, strain abp1, hits give low values 1.01 | locus YDL005C, strain med2, hits give low values 1.02 | locus YDL035C, strain GPR1, hits give low values 1.02 | locus YDL040C, strain nat1, hits give low values 0.996 | locus YDL074C, strain BRE1, hits give low values 1.01 | locus YDL101C, strain DUN1, hits give low values 1.02 | locus YDL185W, strain tfp1, hits give low values 0.995 | locus YDL192W, strain arf1, hits give low values 1.01 | locus YDR001C, strain nth1, hits give low values 1.01 | locus YDR069C, strain doa4, hits give low values 1.02 | locus YDR101C, strain arx1, hits give low values 1 | locus YDR137W, strain rgp1, hits give low values 1.01 | locus YDR159W, strain sac3, hits give low values 1.01 | locus YDR162C, strain NBP2, hits give low values 1.01 | locus YDR195W, strain ref2 0.999 | locus YDR297W, strain sur2, hits give low values 0.999 | locus YDR318W, strain mcm21, hits give low values 1 | locus YDR334W, strain swr1, hits give low values 1.02 | locus YDR335W, strain msn5, hits give low values 0.998 | locus YDR388W, hits give low values 1 | locus YDR392W, strain spt3, hits give low values 0.991 | locus YDR502C, strain sam2, hits give low values 1 | locus YEL003W, strain gim4, hits give low values 1.01 | locus YEL037C, strain rad23, hits give low values 1 | locus YEL061C, strain CIN8 (second series), hits give low values 1 | locus YEL061C, strain CIN8, hits give low values 1.01 | locus YER015W, strain faa2, hits give low values 1.01 | locus YER016W, strain bim1, hits give low values 1.02 | locus YER110C, hits give low values 0.996 | locus YER111C, strain swi4, hits give low values 1.01 | locus YER155C, strain BEM2 (second series), hits give low values 1.02 | locus YER155C, strain BEM2, hits give low values 1.01 | locus YER167W, strain BCK2, hits give low values 1 | locus YFR010W, strain ubp6, hits give low values 1.02 | locus YGL078C, strain dbp3, hits give low values 1 | locus YGL086W, strain mad1, hits give low values 1.02 | locus YGL167C, strain pmr1, hits give low values 1.02 | locus YGL173C, strain kem1, hits give low values 1.02 | locus YGL227W, strain vid30, hits give low values 1.01 | locus YGL240W, strain doc1, hits give low values 1.02 | locus YGL248W, strain PDE1, hits give low values 1.01 | locus YGL253W, strain hxk2, hits give low values 1.01 | locus YGR078C, strain PAC10, hits give low values 1.01 | locus YGR135W, strain pre9, hits give low values 0.992 | locus YGR252W, strain gcn5, hits give low values 0.986 | locus YHR013C, strain ard1, hits give low values 1.01 | locus YHR027C, strain rpn1, hits give low values 1.02 | [1] 1 and 1.06 | locus YHR079C, strain IRE1 (second series), hits give low values 1.02 | [2] 1.05 | locus YHR094C, strain hxt1, hits give low values 0.994 | locus YHR129C, strain ARP1, hits give low values 1 | locus YHR142W, strain chs7, hits give low values 0.991 | locus YHR200W, strain rpn10, hits give low values 0.975 | locus YIL066C, strain RNR3, hits give low values 1.01 | locus YIL073C, strain SPO22, hits give low values 1.01 | locus YIL125W, strain kgd1, hits give low values 1 | locus YIR030C, strain dcg1, hits give low values 0.997 | locus YJL092W, strain hpr5, hits give low values 1.01 | locus YJL095W, strain BCK1 (second series), hits give low values 1.01 | [3] 0.996 and 1.04 | locus YJL115W, strain asf1, hits give low values 1.01 | locus YJL129C, strain trk1, hits give low values 1.03 | locus YJL134W, strain LCB3, hits give low values 0.998 | locus YJL154C, strain vps35, hits give low values 0.998 | locus YJL164C, strain tpk1, hits give low values 0.992 | locus YJL166W, strain qcr8, hits give low values 0.999 | locus YJL168C, strain set2, hits give low values 1 | locus YJL187C, strain SWE1 (second series), hits give low values 1.01 | locus YJL187C, strain SWE1, hits give low values 1.01 | locus YJR043C, strain POL32, hits give low values 1.02 | [4] 0.976 | locus YJR075W, strain HOC1, hits give low values 1.01 | locus YKL009W, strain mrt4, hits give low values 1.02 | locus YKL068W, hits give low values 0.992 | locus YKL085W, strain MDH1 (second series), hits give low values 0.999 | locus YKL085W, strain MDH1, hits give low values 0.999 | locus YKL160W, strain elf1, hits give low values 0.992 | locus YKL190W, strain CNB1, hits give low values 1.01 | locus YKR001C, strain vps1, hits give low values 0.964 | locus YKR026C, strain gcn3, hits give low values 1.01 | locus YKR091W, strain srl3, hits give low values 0.998 | locus YLL001W, strain dnm1, hits give low values 0.991 | locus YLL026W, hits give low values 1.01 | locus YLL041C, strain sdh2, hits give low values 1.01 | locus YLR027C, strain aat2, hits give low values 1.02 | locus YLR039C, strain RIC1, hits give low values 1.02 | locus YLR058C, strain SHM2, hits give low values 1.01 | locus YLR102C, strain apc9, hits give low values 0.997 | [5] 1.04 | locus YLR221C, strain rsa3, hits give low values 1.03 | locus YLR258W, strain gsy2, hits give low values 0.999 | locus YLR262C, strain YPT6 (second series), hits give low values 0.987 | locus YLR262C, strain YPT6, hits give low values 1.01 | locus YLR268W, strain sec22, hits give low values 1.01 | locus YLR320W, strain mms22, hits give low values 1.02 | locus YLR330W, strain CHS5, hits give low values 1.01 | locus YLR342W, strain FKS1 (second series), hits give low values 1.01 | locus YLR342W, strain FKS1, hits give low values 1 | locus YLR357W, strain rsc2, hits give low values 1.01 | locus YLR370C, strain arc18, hits give low values 1.01 | locus YLR371W, strain rom2, hits give low values 1 | locus YLR384C, strain iki3, hits give low values 1.02 | locus YLR418C, strain cdc73, hits give low values 0.957 | locus YML016C, strain PPZ1, hits give low values 0.986 | locus YML032C, strain rad52, hits give low values 0.982 | locus YML120C, strain ndi1, hits give low values 1 | locus YML124C, strain tub3, hits give low values 0.99 | locus YMR058W, strain fet3, hits give low values 1.02 | locus YMR078C, strain ctf18, hits give low values 0.996 | locus YMR125W, strain sto1, hits give low values 1 | locus YMR129W, hits give low values 1.01 | locus YMR205C, strain PFK2, hits give low values 0.996 | locus YMR223W, strain ubp8, hits give low values 0.992 | locus YMR231W, strain pep5, hits give low values 0.987 | locus YMR263W, strain SAP30, hits give low values 1.02 | [6] 1.02 | locus YNL067W, strain RPL9B, hits give low values 1.01 | locus YNL071W, strain lat1, hits give low values 1 | [7] 1 | [8] 0.985 | locus YNL209W, strain ssb2, hits give low values 1 | locus YNL233W, strain BNI4, hits give low values 1.01 | locus YNL248C, strain rpa49, hits give low values 1.02 | locus YNL250W, strain rad50, hits give low values 0.993 | locus YNL271C, strain bni1, hits give low values 1.01 | locus YNL298W, strain CLA4, hits give low values 0.984 | locus YNL307C, strain MCK1, hits give low values 1 | locus YNL322C, strain KRE1 (second series), hits give low values 1.02 | locus YNL322C, strain KRE1, hits give low values 1.01 | locus YNR049C, strain mso1, hits give low values 1.01 | locus YNR052C, strain pop2, hits give low values 1.01 | locus YOL012C, strain htz1 0.662 | locus YOL147C, strain pex11, hits give low values 0.979 | locus YOR001W, strain rrp6, hits give low values 1.04 | locus YOR061W, strain CKA2, hits give low values 1.01 | locus YOR069W, strain VPS5, hits give low values 1.01 | locus YOR070C, strain gyp1, hits give low values 1.02 | locus YOR080W, strain dia2, hits give low values 1.01 | locus YOR083W, strain WHI5, hits give low values 0.991 | locus YOR106W, strain vam3, hits give low values 1.02 | locus YOR136W, strain idh2, hits give low values 1.02 | locus YOR144C, strain elg1, hits give low values 0.985 | locus YOR184W, strain ser1, hits give low values 1.04 | [9] 1.04 | locus YOR265W, strain rbl2, hits give low values 1.01 | locus YOR270C, strain vph1, hits give low values 1.01 | locus YOR290C, strain snf2, hits give low values 0.981 | locus YOR316C, strain cot1, hits give low values 0.991 | locus YPL051W, strain arl3, hits give low values 1.01 | locus YPL078C, strain atp4, hits give low values 0.981 | locus YPL106C, strain sse1, hits give low values 0.996 | locus YPL240C, strain hsp82, hits give low values 1.01 | [10] 1.06 | locus YPR119W, strain clb2, hits give low values 1 | locus YPR141C, strain kar3, hits give low values 0.991 | locus YPR163C, strain tif3, hits give low values 0.995 | locus YPR167C, strain met16, hits give low values 0.996 | strain wtn01, hits give low values 0.997

NC(=O)CCCCC1CCSS1 (configuration not stated)
inactive: [1] 1.02 | [2] 0.976 | [3] 1.01 | [4] 0.955 | [5] 1.02 | [8] 0.966 | [9] 0.986 | [10] 1.01

O=C(O)CCCC[C@@H]1CCSS1
inactive: locus YAL013W, strain DEP1, hits give low values 0.962 | locus YAL040C, strain CLN3, hits give low values 0.933 | locus YCL061C, strain MRC1 (second series), hits give low values 0.979 | locus YDR150W, strain NUM1, hits give low values 0.996 | locus YDR363W, strain ESC2, hits give low values 0.971 | locus YER002W, strain NOP16, hits give low values 0.968 | locus YGR229C, strain SMI1, hits give low values 0.957 | [6] 0.962 | [7] 1.01 | locus YNL175C, strain NOP13, hits give low values 0.979 | locus YNL197C, strain WHI3, hits give low values 0.972 | locus YNL224C, strain SQS1, hits give low values 0.977 | locus YOR083W, strain WHI5 (second series), hits give low values 0.937 | locus YPL055C, strain LGE1, hits give low values 0.989
